PostGolgi yeast: growth inhibition of a yeast mutant, post-Golgi transport screen; post-Golgi transport phenotypic cell assay; inhibition, % at 10 µM; hit rate 0.9% among 98,000;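 also: yeast cells grown in 1536-well plates; yeast grown about 18 h at 30C before absorbance read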
PostGolgi ctrl: growth of the yeast control strain, post-Golgi counter-screen; efflux-deficient yeast background strain, growth absorbance A615, 16 h; inhibition, % at 10 µM; hit rate 5% among 98,000; AID 738
CYP2C19 inh: blocks human cytochrome P450 2C19; P33261; CYP2C19 Supersomes, luciferin-H EGE luminescence, 30 min; inhibition, % at 5 µM; hit rate 21% among 96,000; AID 778;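 active = CYP2C19 inhibition above a set limit at 5 µM in the primary screen, cut at about 50% in these data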
CYP2C9 activ: CYP2C9 (human) activation. recombinant CYP2C9, luciferin-H conversion, luminescence; hits give high values; factor 1 = untreated enzyme, 0 = blocked. activation factor at 5 µM. hit rate 1.4% among 96,000. AID 1024;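 active = activation factor of 2 or more for CYP2C9 at a 5 µM dose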
Target sequence (P11712 whole entry, looked up): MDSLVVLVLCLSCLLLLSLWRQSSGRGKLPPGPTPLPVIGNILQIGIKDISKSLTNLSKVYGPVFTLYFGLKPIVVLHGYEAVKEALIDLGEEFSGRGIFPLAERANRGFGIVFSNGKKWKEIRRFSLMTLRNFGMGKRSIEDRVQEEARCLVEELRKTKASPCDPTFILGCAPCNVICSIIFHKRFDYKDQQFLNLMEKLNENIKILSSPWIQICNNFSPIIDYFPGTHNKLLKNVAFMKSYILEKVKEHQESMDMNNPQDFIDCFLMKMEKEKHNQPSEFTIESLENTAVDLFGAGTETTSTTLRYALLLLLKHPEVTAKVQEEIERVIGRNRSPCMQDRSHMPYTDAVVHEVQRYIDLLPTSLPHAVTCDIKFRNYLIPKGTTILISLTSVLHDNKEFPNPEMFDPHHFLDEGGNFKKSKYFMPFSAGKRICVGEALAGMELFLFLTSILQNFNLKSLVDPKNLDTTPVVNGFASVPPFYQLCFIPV
CYP2C19 activ: increases human CYP2C19 enzyme activity. 96,000 tested, under 10 active. AID 1025. recombinant CYP2C19, luciferin-H EGE luminescence; hits give high values; 0 = fully inhibited enzyme, 1 = untreated enzyme. activation factor at 5 µM;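 active = activation factor of at least 2 at 5 µM in the primary screen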
CYP2C9 inh: human CYP2C9 inhibition; hit rate 20% among 96,000; AID 777; inhibition, % at 5 µM; CYP2C9 Supersomes, luciferin-H conversion, luminescence;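 active = blocking of liver enzyme CYP2C9 beyond about 50% at 5 µM, limit read from the data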
Numbers stand for hits; – = inactive; · = no result given. Sampled rows, rich in hits. Any-hit rate of the full collection: about 32%. Rule as the data show it, unless noted: active = inhibition above about 30%; inactive = the rest.

SMILES | PostGolgi yeast | PostGolgi ctrl | CYP2C19 inh | CYP2C9 activ | CYP2C19 activ | CYP2C9 inh
CCOC(=O)c1[nH]c(COC(=O)C2CC(=O)N(Cc3ccccc3)C2)c(C(=O)OCC)c1C (centres undefined) | – | – | – | – | – | 60
COc1ccc2[nH]cc(C(O)CN3CCC(C(N)=O)CC3)c2c1 (centres undefined) | – | – | – | – | – | –
O=C(O)c1ccc(-c2ccc(O)c(F)c2)cc1 | – | – | – | – | – | –
C/C(=C\c1ccco1)C1C(C#N)=C(N)OC2=C1C(=O)CC(C)(C)C2 (centres undefined) | – | – | 93 | – | – | 91
Cc1cccc2c1N(CCCOc1ccc(C(C)(C)C)cc1)C(=O)C2=O | – | – | – | – | – | –
Cn1nc(C(F)(F)F)c(/C=N/OC(=O)c2ccccc2)c1Cl | – | – | – | – | – | –
CCOc1cc(NC(=S)Nc2ccccc2OC)c(OCC)cc1NC(=O)c1ccccc1C | – | – | – | – | – | –
Cc1cc(=O)[nH]c(N2CCc3ccccc3C2)n1 | – | 46.4 | – | – | – | –
Cc1nc(-c2ccccc2O)n(S(=O)(=O)N(C)C)n1 | – | – | – | – | – | –
COc1ccccc1NC=C1C(=O)OC2(CCCCC2)OC1=O | – | – | – | 2.8 | – | –
CCOC(=O)c1sc(NC(=O)c2ccccc2)cc1C | – | – | – | – | – | –
O=C(Cn1cnc2c(oc3ccccc32)c1=O)NCC1CCCO1 (centres undefined) | – | – | – | – | – | –
Cc1cc(NC(=O)CSc2nc(-c3ccccc3)c(C#N)c(=O)[nH]2)no1 | – | – | – | – | – | 70.2
COC(=O)C1CSC(C(=O)OC)N1C(=O)Nc1c(C)cccc1C (centres undefined) | – | 38.1 | – | – | – | –
CCCNc1nc(C)nc2c1cnn2CCc1ccccc1 | – | – | 89 | – | – | –
COc1ccc(NC(=O)CCN2CCCCC2)cc1 | – | – | – | – | – | –
CCC(=O)N(Cc1cc2cc(OC)ccc2[nH]c1=O)c1cc(C)ccc1C | – | – | – | – | – | –
CCCCN1C(=O)C(NC(=O)c2cccnc2)(C(F)(F)F)C2=C1CC(C)(C)CC2=O (centres undefined) | – | – | – | – | – | –
CCOC(=O)C1=C(Cc2ccc(F)cc2)C(=O)c2ccccc2C1=O | – | – | 87 | – | – | –
CCC1(C)Cc2c(sc3nnn(CC(=O)Nc4cccc5ccccc45)c(=O)c23)CO1 (centres undefined) | – | – | – | – | – | 59.5
CC1CCc2cc(F)ccc2N1C(=O)c1cnc2sccn2c1=O (centres undefined) | – | – | – | – | – | –
CCC1(C)Cc2ccccc2-c2nc(NCCCO)n(-c3ccccc3)c(=O)c21 (centres undefined) | – | – | 51 | – | – | –
Cc1ccc2nc(C)cc(OCC(=O)O)c2c1 | 44 | – | – | – | – | –
CC(=O)N1CCc2cc(C(=O)CN3CCN(c4cccc(Cl)c4)CC3)ccc21 | – | – | – | – | – | 84
Cc1ccc2nc3c(cc(C#N)c(=O)n3-c3nccs3)c(=O)n2c1 | – | 30.6 | – | – | – | –
SMILES | PostGolgi yeast | PostGolgi ctrl | CYP2C19 inh | CYP2C9 activ | CYP2C19 activ | CYP2C9 inh
CC(=O)Nc1cnn(Cc2ccc(Br)cc2)c1 | – | – | 66 | – | – | –
Cc1ccc(-c2noc(CCCC(=O)N3CCOCC3)n2)cc1 | – | – | – | – | – | –
CONC(=O)C1CCN(C(=O)OCc2ccccc2)CC1 | – | – | – | – | – | –
CCC1(C)Cc2ccccc2-c2nc3n(c(=O)c21)CC(C(=O)O)S3 (centres undefined) | – | – | – | – | – | 69
COC(=O)c1sc(S(=O)(=O)NCc2cccs2)c(C(=O)OC)c1C | – | – | 89 | – | – | 82
COc1ccc(OC)c(C2=Nn3c(nnc3-c3cccc(OC(C)C)c3)SC2)c1 | – | – | – | – | – | –
CSc1ccc(CNc2ccc(C)c(C)c2)cc1 | – | 38.3 | 98.3 | – | – | –
CCCn1c(=O)[nH]c(=O)c2c1nc(-c1ccc3c(c1)OCCO3)n2CCN1CCOCC1 | – | – | – | – | – | –
COC(=O)CCN1CCC(C(N)=O)CC1 | – | – | – | – | – | –
COCCCn1c(-c2ccsc2)nc2c1c(=O)[nH]c(=O)n2Cc1ccccc1 | – | – | – | – | – | –
Cc1nnc(SCC(=O)N/N=C/c2cn(-c3ccccc3)nc2-c2ccccc2)n1-c1ccccc1 | – | – | – | – | – | 53
O=C(Nc1ccccc1N1CCOCC1)c1cnccn1 | – | – | – | – | – | –
COc1ccc(C2C3=C(CCCC3=O)Nc3nc(SCc4ccc(C(=O)O)cc4)nn32)cc1OC (centres undefined) | – | – | – | – | – | –
COc1ccccc1CNC(=O)c1cnn2c(C(F)F)cc(C)nc12 | – | – | 61 | 2.2 | – | –
CCOC(=O)c1c(-c2cccs2)csc1NC(=O)CNCCN1CCOCC1 | – | – | – | – | – | 67.6
O=C(CSc1nnc(SCC(=O)c2ccco2)s1)c1ccco1 | – | – | – | – | – | –
CCCCCOC(=O)C1=C(C)Nc2ncnn2C1c1cccs1 (centres undefined) | – | – | 78 | – | – | –
Cn1c(=O)n(CCOc2ccccc2Cl)c2ccccc21 | – | – | 96 | – | – | 86
Cc1ccc2[nH]c(=O)c(CN(Cc3ccco3)C(=O)c3ccncc3)cc2c1 | – | – | 99.8 | – | – | 96.0
O=C(NCc1ccc(OC(F)(F)F)cc1)C1CC(c2ccccc2[N+](=O)[O-])=NO1 (centres undefined) | – | – | – | 3.1 | – | –
COc1cc(C(=O)N2CCCC(c3nc(-c4cccs4)no3)C2)cc(OC)c1OC (centres undefined) | – | – | 56 | – | – | –
CCCn1c(CCNC(=O)c2cccs2)nc2ccccc21 | – | – | · | · | · | ·
O=C(c1c(F)cccc1F)N(Cc1ccccn1)C1CC1 | – | – | – | – | – | –
C=CCSc1ncccc1C(=O)O | – | – | – | – | – | –
COCc1cc(=O)n2[nH]c(-c3ccccc3)cc2n1 | – | – | – | – | – | –
CCOC(=O)CSc1nnc(CSc2nc3sc4c(c3c(=O)[nH]2)CCCC4)n1-c1ccccc1 | – | – | 74.1 | – | – | 69.6
O=C(OCN1C(=O)c2ccccc2C1=O)C1CCCCC1 | – | – | – | – | – | –
CCc1nc2ccc(C)cc2c(C(=O)NC2CCCCC2C)c1C (centres undefined) | – | – | – | – | – | 71
COC(=O)COc1ccc(S(=O)(=O)Nc2ccc(C(N)=O)cc2)cc1 | – | – | – | – | – | –
